High-throughput results (PubChem)
Shown are actives, neighbours in structure and some others; about 20% of the full set was active somewhere.
Pf growth 48h: P. falciparum growth inhibition at 48 hours (one generation); P. falciparum luciferase growth in erythrocytes, 48 h; Potency, µM (highest dose often 28.7 µM), inactives show at the highest dose activity change, negative = inhibition, most hits filed as inhibitors; hit rate 5.9% among 310,000; also: potency is read from the fitted curve at half-maximal effect; % is scaled to controls: 0 for no effect and ±100 for the full control effect
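Luminescence readout; reporter = integrated firefly luciferase in P. falciparum. RBC culture at 2% hematocrit, 0.1% parasitemia final, 37 C/5% CO2; decreased signal taken as growth inhibition.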
CHX counter: affects cycloheximide protein synthesis inhibition readout, counter-screen. max response, %. hit rate 12% among 300,000. AID 2314. cell reporter, cycloheximide protein synthesis inhibition counterscreen; in the data active = max response mostly above about 13%, no sharp cut-off; inactive = mostly below about 14%; also: read at 38.3 µM for the half of the compounds with a filed dose; 0% is about no effect
Shiga inhibitor: inhibitors of Shiga toxin in Vero cells | Vero cells, Shiga toxin protein synthesis inhibition reporter | inhibition, % at 38.7 µM | hit rate 9.2% among 290,000; in the data active = inhibition mostly above about 28%, no sharp cut-off; inactive = mostly below about 43%; also: 0% is about no effect
Pf growth 96h: inhibits malaria parasite growth, 96 h. P. falciparum luciferase reporter growth, 96 h. Potency, µM (top dose mostly 28.7 µM), inactives show at the top dose activity change, negative = inhibition, hits mostly inhibitors. hit rate 6.9% among 320,000; also: potency is read from the fitted curve at half-maximal effect; % is scaled to controls: 0 for no effect and ±100 for the full control effect
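P. falciparum expressing integrated firefly luciferase grown in erythrocytes (2% hematocrit, 0.05% parasitemia final) with compounds for 96 hours at 37 C, 5% CO2. Growth inhibition read as loss of luminescence after adding luciferase detection reagent.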
HCMV antiviral: human cytomegalovirus inhibition | HFF cells, HCMV-luciferase reporter, 72 h; active compounds read low | activity change, negative = inhibition, % at 57.5 µM | hit rate 4.5% among 410,000 | AID 1259415; in the data active = activity change below about -60%; inconclusive = no clear call, values can overlap the other calls; inactive = above about -39%; also: % is scaled to controls: 0 for no effect and ±100 for the full control effect
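Inhibition of viral replication was scored as loss of reporter luminescence in HFFs infected with HCMV-luciferase (MOI 1 PFU/cell) for 72 h; compounds tested at 2 doses, normalized to buffer and Salinomycin controls.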
An asterisk follows results filed as active; u = inconclusive; x = not tested or not shown; + = active, no number; [ ] = dose if it differs, or a comment. Unless noted, calls follow the shape of the dose curve; as a rule, active = well fitted inhibition curve with a large enough effect; inconclusive = small, poorly fitted or top-dose-only effect, or another doubt; inactive = no such curve, though single readings can be large or run the other way.

SMILES	Pf growth 48h	CHX counter	Shiga inhibitor	Pf growth 96h	HCMV antiviral
O=C(COC(=O)c1cc(=O)[nH]c2ccccc12)NCc1ccccc1Cl	x	x	x	x	51
O=C(NC1CC1)c1cc2c(F)cccc2s1	26%	33*	24	36%	23
CCOC(=O)c1oc2c(CN3CCN(C)CC3)c(O)ccc2c(=O)c1-c1ccccc1OC	-3%	-4	1	9.3µM*	-13
Cc1ccc(N(C(=O)c2snc(C(N)=O)c2N)C(C(=O)NC2CCCC2)c2ccco2)cc1 (stereo not drawn)	13µM*	8	-3	15%	-71*
CCc1[nH]nc(C(=O)N2CCCC(C(=O)c3cccc(C(F)(F)F)c3)C2)c1C (stereo not drawn)	-10%	11	7	35%	u
NCC[C@H](O)C(=O)N[C@@H]1C[C@H](N)[C@@H](O[C@H]2O[C@H](CN)CC[C@H]2N)[C@H](O)[C@H]1O[C@H]1O[C@H](CO)[C@@H](O)[C@H](N)[C@H]1O	-5%	x	x	-17%	x
COc1cc(C(=O)NC(c2ccc(Cl)cc2)c2cc(Cl)c3cccnc3c2O)cc(OC)c1OC (stereo not drawn)	x	x	x	x	-2
CC(C)OCCCNC(=O)CN1C(=O)CSc2ccc(S(=O)(=O)N3CCOCC3)cc21	x	x	x	x	8
CCCCSc1nc2c(cnn2-c2ccccc2)c(=O)n1N	79%	42*	94*	-1%	84
COc1ccc(N=Cc2nc(-c3ccccc3)oc2OC(C)=O)cc1	34%	-1	14	51%	-17
COC(=O)c1ccc(NS(=O)(=O)NC(=O)c2cn(C)c3ccccc23)cc1	25%	6	10	19%	5
CCc1nc2ccc(C(=O)NCCC(C)C)cn2c1N(C)Cc1ccc(OC)cc1	x	x	x	x	-36
Cn1cc(Br)c(C(=O)Nc2sc3c(c2C(N)=O)CCCC3)n1	39%	35*	66*	4.1µM*	87
CC(C)CCCCCCCCCCCCC(=O)NCC(=O)NC1C(C)OC(Nc2ncnc3nc[nH]c23)C(O)C1O (stereo not drawn)	x	x	x	x	-96*
CCCCNC(=O)C(NC(=O)c1ccc(=O)[nH]c1)C(=O)c1ccccc1 (stereo not drawn)	x	x	x	x	25
CC(C)(C)c1cc(C(=O)NNc2cccc(Cl)c2)n(Cc2ccccc2)n1	u	20*	46*	u	-73*
Cn1c(N)c(C(=O)CSc2nnc(C3CC3)n2-c2ccccc2)c(=O)n(C)c1=O	u	x	x	u	1
CCC(C)[C@@H](NC(=O)OC(C)(C)C)c1nnc(S(=O)(=O)Cc2cccc(C)c2)o1 (stereo partly drawn)	-1%	31*	77*	-9%	42
O=C(CCl)Nc1ccc(Oc2cnc3ccccc3n2)cc1	1.7µM*	30*	46	0.74µM*	-104*
Cc1ccc(-c2nn(-c3ccccc3)cc2NC(=O)CCl)cc1	u	41*	59	u	u
Cc1ccc(C(=O)Nc2nnc(CC(=O)N/N=C/c3ccncc3)s2)cc1	183%	30*	57*	u	64
Cc1cccc(N2CCN(C(=S)c3ccccc3)CC2)c1	3%	2	-2	-14%	-27
O=C(CC(=O)NCc1ccccc1)NCc1ccccc1	12%	-8	27	23%	57
O=C(NC1CCCCC1)c1nnc2n1CCN(Cc1cccc(C(F)(F)F)c1)C2	x	x	x	x	21
CC(C)C[C@@H](CNCC(=O)[C@H](CC(=O)O)NC(=O)c1[nH]cnc1C(=O)N[C@H](CN)CC(C)C)NC(=O)c1nc[nH]c1C(=O)N[C@@H](Cc1ccccc1)C(=O)O	x	x	x	x	-5
SMILES	Pf growth 48h	CHX counter	Shiga inhibitor	Pf growth 96h	HCMV antiviral
CCc1cccc(NC(=O)c2oc3ccc4c(c3c2C)C(=O)CC(C)(C)O4)c1	x	x	x	x	-60*
COc1cc(OC)c(NC(=O)Cc2ccc(OC)c(S(=O)(=O)N3CCOCC3)c2)cc1Cl	u	0	-9	u	61
CN(C)c1ccc(NC(=O)c2ccc(N3CCOCC3)nc2)cc1	u	34*	79*	u	-30
COc1ccc(N2CCN(c3ncnc4c3cnn4-c3ccc(F)cc3)CC2)cc1	x	x	x	x	14
Cc1cccc(N2CCN(CCCNc3ncnc4onc(-c5ccc(Cl)cc5)c34)CC2C)c1 (stereo not drawn)	x	x	x	x	-2
O=C(CN1C(=O)c2ccccc2C1=O)N1CCN(C2c3ccccc3-c3ccccc32)CC1	3%	-1	-4	u	2
CCOc1ccc(C(=O)OC2CC3CCC(C2)N3C)cc1 (stereo not drawn)	35%	22*	27	u	36
COC(=O)Nc1nc2ccc(C(=O)c3ccc(F)cc3)cc2[nH]1	x	11	8	x	x
COC(=O)CCc1ccc(OCC(O)CNC(C)C)cc1 (stereo not drawn)	x	x	x	x	-64*
Cc1ccc(SCc2nc(-c3ccc(C(=O)NCC(C)c4ccccc4)cc3)oc2C)cc1 (stereo not drawn)	x	x	x	x	-9
COC(=O)[C@@]1(C(C)C)N=C(c2cc(OC)c(OC)c(OC)c2)[C@]2(O1)C(=O)Nc1ccc(F)cc12	x	x	x	x	2
COc1ccccc1/C=C\C=N\NC(=O)c1ccco1	-9%	39*	153*	-21%	-8
COCCN1CN=C(Nc2nc3ccccc3s2)NC1	46%	21*	31*	18%	60
COc1cc(Cl)c(C)cc1Nc1nc2ccccc2n2cnnc12	x	x	x	x	36
S=c1[nH]nc(-c2cccc3ccccc23)n1-c1cccnc1	14%	1	-3	8%	9
COc1cccc(C#CC2=CC(=O)CC(C)(C)C2)c1	x	x	x	x	2
CN(C)S(=O)(=O)c1cccc(C(=O)N=C2N=C3C=CC(Cl)=CN3Cc3ccccc32)c1	u	53*	130*	u	27
COCCNC(=O)CCn1c(=O)c2cc(OC)c(OC)cc2n(CC(=O)Nc2ccc(Cl)cc2F)c1=O	x	x	x	x	8
CCOC(=O)c1ccc(-n2c(C)ccc2C)cc1	-23%	1	19	7.4µM*	1
CCOC(=O)c1oc2ccc(/C=N/O)c(Cl)c2c1C	77%	29*	37	23%	-5
CCOc1ccc(C(C(=O)NCC2CCCO2)N(Cc2cccnc2)C(=O)c2snc(C(N)=O)c2N)cc1 (stereo not drawn)	u	-4	5	-4%	-23
CC1CCC/C(=C(\C#N)c2nc(-c3cc4ccccc4oc3=O)cs2)C1 (stereo not drawn)	296%	51*	89*	6.6µM*	u
CCOC(CNC(=O)c1cccn2c(=O)c3c(C)c(C)sc3nc12)OCC	6.6µM*	-2	-4	13µM*	u
COc1ccc(CNC2CC(C)N(C)CC2C)cc1OC (stereo not drawn)	10µM*	-3	-17	-18%	-2
O=C(Nc1nc(-c2ccccc2)cs1)c1ccccc1F	52%	41*	62*	13µM*	28
COc1cc(NC(=O)Cc2ccc(OC)c(S(=O)(=O)N3CCOCC3)c2)c(OC)cc1Cl	u	-1	14	15µM*	5
COC(=O)c1cc2c(=O)c3ccccc3oc2nc1C	180%	24*	49*	146%	56
Oc1oc(-c2ccccc2)nc1C=Nc1cccc2ccccc12	-15%	20*	26	1%	80
